# Test results from PubChem BioAssay AID687028 (Broad Institute, 2013).
# Among all 1,400 compounds or so, about 55 (4%) were called active. The list is a sample of the results. Potency and affinity values are given separately. Unmarked numbers belong to inactive results. No rule for the calls is given here.
# Experiment: A549 cell toxicity, dose response, cytotoxicity control, plate reader, cherry-pick samples (AID 687028);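 also: cells incubated with compound for three days before reading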
# Conditions: series mostly up to 19.5 µM; activity change, negative = toxicity: at the top concentration
row,Compound,"activity change, negative = toxicity"
1,CS(=O)(=O)N1[C@@H]2CNC[C@H]1C2c1ccc(-c2ccccc2)cc1 (some centres undefined),4.12%
2,O=C(NC1CCCCC1)[C@@H]1[C@@H](CO)[C@@H]2Cn3c(cccc3=O)[C@H]1N2Cc1cccnc1,2.63%
3,CN(Cc1nccs1)C(=O)c1ccc(OC2CCN(Cc3ccccn3)CC2)cc1,-2.25%
4,COc1ccc(NC(=O)N[C@@H]2CC[C@@H](CCNS(=O)(=O)c3cccc(Cl)c3)O[C@@H]2CO)cc1,5.25%
5,COc1ccc(NC(=O)N[C@H]2CC[C@@H](CCn3cc(C4(O)CCCC4)nn3)O[C@@H]2CO)cc1,4.25%
6,Cc1ccc(OCC(=O)NC2CCSc3ccccc32)cc1 (centres undefined),5.23%
7,O=C(NCCc1ccccc1)c1ccccc1NC(=O)C1CCCCC1C(=O)O (centres undefined),2.25%
8,CC1CC2=C(C(=O)O1)C(c1ccc(Cl)cc1)Nc1ccccc1N2 (centres undefined),2.94%
9,COc1ccc(C#Cc2ccc([C@H]3[C@@H](CO)N4CCCCN(S(=O)(=O)c5ccccc5)C[C@@H]34)cc2)cc1,0.141%
10,C[C@H](CO)N1C[C@H](C)[C@@H](CN(C)Cc2ccc(Oc3ccccc3)cc2)Oc2ccc(NC(=O)Cn3cnnn3)cc2CC1=O,-2.24%
11,C[C@@H]1CCCCO[C@@H](CN(C)S(=O)(=O)c2ccc(F)cc2)[C@@H](C)CN([C@H](C)CO)C(=O)c2cc(NC(=O)Nc3ccc(C(F)(F)F)cc3)ccc2O1,-4.87% [at 21 µM]
12,C[C@@H]1CN([C@H](C)CO)C(=O)c2cc(NC(=O)c3ccncc3)ccc2O[C@@H](C)CCCCO[C@H]1CN(C)Cc1ccc(Cl)c(Cl)c1,0.429%
13,C[C@H](CO)N1C[C@H](C)[C@@H](CN(C)C(=O)Cc2ccccc2)OCCCC[C@H](C)Oc2ccc(NS(=O)(=O)c3ccc(F)cc3)cc2C1=O,-0.634%
14,Cc1ccc(S(=O)(=O)N(C)C[C@@H]2OCCCC[C@H](C)Oc3ccc(NS(=O)(=O)c4c(C)noc4C)cc3C(=O)N([C@@H](C)CO)C[C@@H]2C)cc1,-0.321%
15,C[C@@H]1CCCCO[C@@H](CN(C)Cc2ccccc2)[C@@H](C)CN([C@H](C)CO)C(=O)c2cc(NC(=O)c3ccccc3)ccc2O1,-2.93% [at 21 µM]
16,C[C@@H]1CCCCO[C@@H](CN(C)S(C)(=O)=O)[C@H](C)CN([C@@H](C)CO)C(=O)c2cc(NS(=O)(=O)c3ccc(Cl)cc3)ccc2O1,16.8%
17,C[C@@H]1CCCCO[C@@H](CN(C)C(=O)c2ccccc2)[C@@H](C)CN([C@@H](C)CO)C(=O)c2cc(NS(=O)(=O)c3ccc(F)cc3)ccc2O1,2.27%
18,Cc1ccc(S(=O)(=O)N(C)C[C@@H]2OCCCC[C@H](C)Oc3ccc(NS(=O)(=O)c4c(C)noc4C)cc3C(=O)N([C@H](C)CO)C[C@H]2C)cc1,-6.59%
19,COc1ccccc1CN1[C@H](CO)[C@H]2c3ccccc3N(C(=O)c3ccncc3)C[C@H]21,1.88% [at 21 µM]
20,COc1ccc(C)cc1N(CC(=O)Nc1ccc(S(=O)(=O)N2CCOCC2)cc1)S(C)(=O)=O,2.83%
21,CCOc1ccc(C(=O)Nc2ccc(CN3CCOCC3)cc2)cc1Br,0.645%
22,CCn1c(=O)n(CC)c2cc(N3CCCC3)c(NC(=O)c3ccc(C)cc3)cc21,4.36%

row,Compound,"activity change, negative = toxicity"
1,Cc1ccccc1S(=O)(=O)N1C[C@@H](O)COC[C@@H]2O[C@H](CC(=O)N3CCCCC3)CC[C@H]21,2.8%
2,C[C@@H]1CN([C@@H](C)CO)C(=O)Cc2cc(NS(=O)(=O)c3cn(C)cn3)ccc2O[C@H]1CN(C)Cc1ccc(C(=O)Nc2ccccc2N)cc1,14.2%
3,CCCNC(=O)N1[C@H](CO)[C@@H](c2ccccc2)C12CN(C(=O)C1CCCCC1)C2,4.98% [at 21 µM]
4,O=C(CN1CCN(c2cccc(C(F)(F)F)c2)CC1)N(C1CCCC1)C1CCS(=O)(=O)C1 (centres undefined),-6.02%
5,Cc1cc(OCC(=O)NC(Cc2ccc(Cl)cc2)C(=O)O)c2c(C)c(C)c(=O)oc2c1 (centres undefined),1.6%
6,CCc1nc(SCc2ccccc2C)n[nH]1,3.95%
7,Cc1ccc(CCN2CC(C(=O)NCCc3ccccc3)CC2=O)cc1 (centres undefined),-1.28%
8,Cc1noc(C)c1S(=O)(=O)Nc1cccc2c1O[C@H](CN(C)C(=O)NC(C)C)[C@H](C)CN([C@@H](C)CO)C2=O,5.39%
9,CC(C)C[C@@H](COc1ccccc1)N1CCN(Cc2ccccc2)CCC1=O,-4.31%
10,C[C@H](CO)N1C[C@H](C)[C@@H](CN(C)C(=O)Nc2ccc(C(F)(F)F)cc2)OCCCC[C@H](C)Oc2ccc(NS(=O)(=O)c3cccs3)cc2C1=O,-23%
11,COc1ccc(S(=O)(=O)Nc2ccc3c(c2)C(=O)N([C@@H](C)CO)C[C@H](C)[C@@H](CN(C)C(=O)Nc2ccc(C(F)(F)F)cc2)OCCCC[C@H](C)O3)cc1,8.07%
12,COc1ccc(NC(=O)N(C)C[C@H]2OCCCC[C@@H](C)Oc3ccc(NS(C)(=O)=O)cc3C(=O)N([C@H](C)CO)C[C@H]2C)cc1,4.29%
13,C[C@H](CO)N1C[C@H](C)[C@@H](CN(C)C(=O)Nc2ccc(C(F)(F)F)cc2)OCCCC[C@H](C)Oc2ccc(NS(=O)(=O)c3ccc(F)cc3)cc2C1=O,9.95%
14,COc1cccc(CNC(=O)[C@H]2[C@H](CO)[C@H]3Cn4c(ccc(-c5ccncc5)c4=O)[C@H]3N2C)c1,-0.01%
15,N#C[C@H]1[C@@H](c2ccc(C3=CCCCC3)cc2)[C@@H](CO)N1S(=O)(=O)c1cccc(F)c1,2.88%
16,CCOc1ccc(NC(=O)CN(C)C(=O)c2ccccc2OCc2c(C)noc2C)cc1OCC,-0.912%
17,COc1ccc(N2CCN(c3cc(C(=O)NC4CCCCC4)ncn3)CC2)cc1OC,4.44%
18,CC(C)(C)OC(=O)N[C@H]1C=C[C@@H](CC(=O)OCC(F)(F)F)C1,2.97%
19,CCN(CC)c1ccc2cc(C(=O)NCc3ccc(F)cc3)c(=N)oc2c1,-2.33%
20,CC(=O)OCCCN(C)CC/C=C1/c2ccccc2CSc2ccccc21,1.09%
21,CC(C)Oc1ccc(S(=O)(=O)N2CCOCC2)cc1NC(=O)Cc1ccsc1,-1.5%
22,Cc1ccccc1CN1CCN(CC(=O)NC(C)c2ccccc2)CC1 (centres undefined),8.03%
